Data as given in PubChem BioAssay (NCI).
Compounds without any hit were thinned out: in the full panel of roughly 83,000, 20% have a hit.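 Growth was measured after 48 h exposure to one concentration of compound in 96-well plates. Values under 10 count as active.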 The source made the active and inactive calls.

test system: HL-60(TB) leukemia; assay: NCI-60 one-dose screen, 48 h (100 = growth as untreated, 0 = no growth, -100 = all killed); conditions: 10 µM unless noted

| SMILES | growth |
| --- | --- |
| CN1CCCN(Cc2ccc(C(=O)Nc3cccc(Nc4ccc5c(O)cccc5n4)c3)cc2C(F)(F)F)CC1 | -7.86% (active) |
| CC(=O)Oc1ccccc1C(=O)[Se]CC(=O)Nc1cccc(C(F)(F)F)c1 | -14.9% (active) |
| COc1ccc(/C=C2\C(=O)Nc3ccc(Cl)cc32)cc1OCc1ccccn1 | 64.7% (inactive) |
| CN1CCO/C1=C(/NC(=O)c1ccc(Cl)cc1)[P+](c1ccccc1)(c1ccccc1)c1ccccc1 | 54.7% (inactive) |
| Cc1cnc2ccc(Oc3ccccc3-c3ccccc3)nn12 | 107% (inactive) |
| Cn1cc(-c2nnc(N)nc2-c2c[nH]c3ccc(F)cc23)c2cccnc21 | 10.2% (inactive) |
| O=C(NNC(=S)NCCc1ccccc1)c1ccc(OCc2nc3ccc(Cl)cc3[nH]2)cc1 | 88.9% (inactive) |
| COc1ccc2[nH]c(O)c(N=Nc3nc(-c4ccc(Br)cc4)cs3)c2c1 | 73.5% (inactive) |
| Cc1ccc(S(=O)(=O)c2nc(S(=O)(=O)c3ccc(C)cc3)c(N3CCC(O)CC3)s2)cc1 | 35.5% (inactive) |
| Cc1ccn2c(C(=O)c3ccc(Br)cc3)cc(-c3cc(-c4ccc(N(C)C)cc4)c(C#N)c(N)n3)c2c1 | 89.5% (inactive) |
| CN(C)c1ccnc(NCCCSC(c2ccccc2)(c2ccccc2)c2ccccc2)c1 | -59% (active) |
| CCOC(=O)N/C(=C1/OCCN1C)[P+](c1ccccc1)(c1ccccc1)c1ccccc1 | 29.9% (inactive) |
| CC1(C)CC[C@]2(C(=O)Nc3ccccc3)CC[C@]3(C)C(=CCC4[C@@]5(C)C[C@@H](O)[C@H](O)[C@@](C)(CO)C5CC[C@]43C)C2C1 (stereo partly specified) | 13.1% (inactive) |
| CCCCCCCCc1ccc(C(=O)Nc2cccc(P(=O)(O)O)c2)cc1 | 101% (inactive) |
| COc1ccc(C(=O)COc2ccc(NC(=O)Nc3ccc(Cl)c(C(F)(F)F)c3)cc2)cc1 | 19% (inactive) |
| CN(C(=O)CN1C(=O)/C(=C/c2ccco2)SC1=S)C1CCS(=O)(=O)C1 (stereo unspecified) | 81.6% (inactive) |
| C#CCOc1ccc(/C=N/Nc2nc(-c3cc4cc(Br)ccc4oc3=O)cs2)cc1OC | 71.1% (inactive) |
| COc1nccnc1NS(=O)(=O)c1ccc(NC2=C(Cl)C(=O)c3nc(C)ccc3C2=O)cc1 | 100% (inactive) |

| SMILES | growth |
| --- | --- |
| O=C(NN1C(=O)/C(=C/C=C/c2ccc([N+](=O)[O-])o2)SC1=S)c1ccc(O)cc1 | -41.8% (active) |
| O=c1cc(-c2ccccc2)oc2cc(OCCCCNCc3ccccc3)cc(O)c12 | -65.6% (active) |
| COc1ccc2[nH]c(O)c(N=Nc3nc(-c4ccc(C#N)cc4)cs3)c2c1 | 84.4% (inactive) |
| C=CC[N+](C)(C)CCn1c2ccccc2c2nc3cc(C)c(C)cc3nc21 | 97.7% (inactive) |
| COc1ccc(/C=C2\C(=N)N=C(SCc3nc4ccccc4[nH]3)NC2=O)cc1 | 103% (inactive) |
| O=C1NC(=O)c2c1c1c3cc(Br)ccc3[nH]c1c1oc3ccc(F)cc3c21 | 44.6% (inactive) |
| COc1cccc(-c2ccc(/C=N/NC(=O)c3[nH]c4ccc(Br)cc4c3-c3ccccc3)o2)c1 | -38.4% (active) |
| O=C(CNc1nc(-c2ccccc2)cs1)Nc1ccc(Br)cc1 | -40.4% (active) |
| O=S(=O)(Nc1ncccn1)c1ccc(-n2c(-c3ccccc3)nc(-c3ccccc3)c2-c2ccccc2)cc1 | 95.5% (inactive) |
| O=C(CSc1nnc(-c2ccc(-c3nc4ccccc4[nH]3)cc2)o1)Nc1ccc(Br)cc1 | 43.1% (inactive) |
| N#Cc1c(-c2cccc(Cl)c2Cl)cc(-c2ccc3ccccc3c2)[nH]c1=O | 83.8% (inactive) |
| Cn1cc(/C=C(/SS/C(=C/c2cn(C)c3cccc(C(=O)O)c23)C(=O)O)C(=O)O)c2c(C(=O)O)cccc21 | 99.2% (inactive) |
| Clc1cccc(-c2ccc(OCCCN3CCN(c4ccncc4)CC3)cc2)c1 | -53.9% (active) |
| COc1ccc2nc(Nc3cccc(NC(=O)c4ccc(CN5CCCN(C)CC5)c(C(F)(F)F)c4)c3)ccc2c1 | -28% (active) |
| C#CCOc1cc(N(CC)CC)ccc1C(C(=O)NC(C)(C)C)N(C(=O)C1CCc2cc(F)ccc2O1)c1ccc(Br)cc1 (stereo unspecified) | 44.7% (inactive) |
| Cc1nc(N)ncc1-c1ccc2ncnc(N3CCc4cc(F)c(Cl)cc43)c2c1 | 46.6% (inactive) |
| Cc1cccc(NC(=O)CN2CCN(c3ncnc4c3cnn4-c3ccccc3)CC2)c1 | 88.3% (inactive) |
| Cc1ccc(C(=O)Nc2ccc(-n3ccnc3)c(C(F)(F)F)c2)cc1C#Cc1cnc2cccnn12 | -19.6% (active) |
